# According to PubChem BioAssay AID493169 (National Center for Advancing Translational Sciences (NCATS), 2011):
# Inconclusive results are not listed. A call without a number means that no potency is given here. Calls of active or inactive are those of the source. Calls come from the whole dose curve; as a rule, active = well fitted inhibition curve with a large enough effect; inconclusive = small, poorly fitted or top-dose-only effect; inactive = flat fitted curve, though single readings scatter.
# Experiment: CHOP2 Reporter Counterscreen Assay for Inhibitors of Ubiquitin-specific Protease USP2a;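 note: activated enterokinase alone at 50 pM in a cell-free format rather than USP2a or CHOP2; nearly all actives have a fitted effect of over 55% in size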
# Conditions: purified enterokinase, fluorogenic substrate, 485/531 nm; series mostly up to 38.3 µM
# Outline: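 Fluorescence (485/531 nm) read 10 min after adding 25nM reporter substrate to 50 pM activated EK preincubated 30 min RT with compound; Tris pH 8.0/CaCl2/CHAPS buffer. Data normalized to buffer-alone inhibition; concentration-response curves fitted.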
# Potency is the fitted concentration of half-maximal effect.
row,SMILES,Potency
1,CCCOc1ccc(-c2nc(C#N)c(N3CCN(CC)CC3)o2)cc1,inactive
2,Cc1ccc(/C(N)=N/OC(=O)Oc2ccccc2)cc1,inactive
3,COC(=O)N/N=C\c1cc(Br)ccc1OCc1ccccc1,inactive
4,O=C(NC12CC3CC(CC(C3)C1)C2)C1=COCCO1,inactive
5,COc1ccc(NC(=O)C2CC(=O)OC2c2ccccc2)cc1 (stereo not given),inactive
6,COc1ccc(S(=O)(=O)N2CCCCC2)cc1NC(=O)Cc1c[nH]c2ccccc12,inactive
7,O=C(CSc1nnc(SCc2ccccc2)s1)N/N=C/c1c[nH]c2ccccc12,inactive
8,COc1cc(/C=C(/C(=O)c2cccs2)c2nc3ccccc3[nH]2)ccc1O,inactive
9,O=C(O)C(Cc1ccccc1)N1C(=O)/C(=C/C=C/c2ccco2)SC1=S (stereo not given),2.51 µM (active)
10,O=C(COC(=O)c1cccc(S(=O)(=O)N2CCc3ccccc32)c1)NC1CCS(=O)(=O)C1 (stereo not given),inactive
11,CCOc1cc(/C=C/c2nc3cc(C)c(C)cc3s2)ccc1OCC(=O)N1CCOCC1,inactive
12,CC1(C(=O)O)Sc2[nH]c(=O)sc2C2c3ccccc3OC(=O)C21 (stereo not given),inactive
13,CCCCn1c(SCC(=O)N2CCC(C)CC2)nc2cc(S(N)(=O)=O)ccc21,inactive
14,Cc1ccc(C(=O)N/C(=C/c2ccco2)C(=O)Nc2cccc(C(=O)O)c2)cc1,10 µM (active)
15,CCOC(=O)c1ccc(NC(=O)C2=C(C)Nc3nc(CCCO)nn3C2c2cccc(C)c2)cc1 (stereo not given),inactive
16,COc1ccc(Cc2nnc(NC(=O)Cc3cccs3)s2)cc1,1.78 µM (active)
17,CC(C)c1ccc(C2=C(O)c3ccccc3C(=O)C2=O)cc1,inactive
18,CNc1sc(C(=O)c2ccc(F)cc2)c(N)c1-c1nc2ccccc2s1,inactive
19,CN(C)CCCN1C(=O)C(=O)/C(=C(/O)c2ccncc2)C1c1cccnc1 (stereo not given),inactive
20,Cc1ccc(Nc2cc(C)nc(NCc3ccccc3)n2)cc1,inactive

row,SMILES,Potency
1,O=C(Nc1nc(-c2ccco2)c(-c2ccco2)s1)C1CC(=O)N(c2ccc3c(c2)OCCO3)C1 (stereo not given),4.47 µM (active)
2,CCCCCCCCCCOC(=O)Cn1c(COc2ccccc2)[n+](C)c2ccccc21,11.2 µM (active)
3,COc1ccc(-c2nc(Cn3c(SCc4ccc(F)cc4)nc4ccncc43)c(C)o2)cc1OC,inactive
4,CCCC(c1nnnn1Cc1ccc(OC)cc1)N1CCC(C(N)=O)CC1 (stereo not given),inactive
5,C=CC[C@H](CC(=O)OC(C)(C)C)C(=O)OC[C@@H]1CCCN1C(=O)[C@H](CC=C)CC(=O)N[C@H](CO)Cc1ccccc1,inactive
6,CNc1nc(OCCNC(=O)Nc2ccccc2)nc(N2CCOCC2)n1,inactive
7,CCCCC(CC)CN=C(N)NC(N)=NCCCCCCN=C(N)NC(N)=NCC(CC)CCCC (stereo not given),5.62 µM (active)
8,Cc1ccc(-c2c(C)n([O-])c3c([n+]2=O)CCC3)o1,inactive
9,Cc1cnc(N)c2c(=O)oc3ccccc3c12,inactive
10,O=C1/C(=C/C=C/c2ccco2)SC(=S)N1NS(=O)(=O)c1ccccc1,3.55 µM (active)
11,COc1ccc(-c2csc(Nc3ccc(S(=O)(=O)Nc4cc(OC)nc(OC)n4)cc3)n2)cc1,inactive
12,Cc1ccc(NC(=O)c2cc(-c3ccco3)nc3ccccc23)cc1S(=O)(=O)N1CCOCC1,7.08 µM (active)
13,N#Cc1cccc(C(=O)N(CCc2ccccc2)Cc2cccs2)c1,inactive
14,O=C(NC(=S)N1CCCc2ccccc21)c1ccc([N+](=O)[O-])cc1,inactive
15,O=C(N/N=C/c1ccc(-c2ccc(S(=O)(=O)Nc3ncccn3)cc2)o1)c1cc2ccccc2cc1O,3.98 µM (active)
16,COC(=O)c1[nH]c2ccc(C)cc2c1NC(=O)CN1CCCc2ccccc21,10 µM (active)
17,Cc1ccc(S(=O)(=O)Nc2ccc(N3CCOCC3)cc2)cc1,inactive
18,C[C@H](CO)N1C[C@H](C)[C@@H](CN(C)S(=O)(=O)c2cn(C)cn2)Oc2ccc(NC(=O)Cn3cnnn3)cc2C1=O,inactive
19,Cc1ccc(-c2ccc(CCC(=O)O)n2NC(=O)c2cccs2)cc1,inactive
20,O=C(/C=C1\NC2(CCCC2)Cc2ccccc21)C(=O)N/N=C/c1ccc(O)c(O)c1,4.47 µM (active)
